Source: PubChem
Vif-A3F inh = qHTS for Inhibitors of Vif-A3F Interactions: qHTS; HeLa A3F-eYFP + Vif (tagged APOBEC3F with the HIV-1 protein that degrades it), YFP fluorescence increase; Potency, µM (series often up to 46.1 µM), inactives show at the highest dose activity, negative = active; actives 0.2% (n = 390,000); note: potency is the fitted concentration of half-maximal effect; % of control where 0% means no effect; nearly all actives have a fitted effect of over 65% in size
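Fluorescence increase (Ex 488/Em 500-530) after overnight compound treatment at 37 deg C flags inhibition of Vif-driven A3F-eYFP loss in stable HeLa A3F-eYFP/Vif cells seeded overnight beforehand.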
Vif-A3G inh = qHTS for Inhibitors of Vif-A3G Interactions: qHTS | actives 0.076% (n = 410,000) | AID 602310, 2012 | HeLa A3G-eYFP + Vif (tagged APOBEC3G with the HIV-1 protein that degrades it), YFP fluorescence, overnight | Potency, µM (series often up to 46.1 µM), without a hit: at the top dose activity, negative = active, most hits filed as inhibitors; note: potency is the fitted concentration of half-maximal effect; % is set by controls: 0 for no effect and ±100 for the full control effect; nearly all actives have a fitted effect of over 60% in size
Target sequence (Q9HC16 whole entry, looked up): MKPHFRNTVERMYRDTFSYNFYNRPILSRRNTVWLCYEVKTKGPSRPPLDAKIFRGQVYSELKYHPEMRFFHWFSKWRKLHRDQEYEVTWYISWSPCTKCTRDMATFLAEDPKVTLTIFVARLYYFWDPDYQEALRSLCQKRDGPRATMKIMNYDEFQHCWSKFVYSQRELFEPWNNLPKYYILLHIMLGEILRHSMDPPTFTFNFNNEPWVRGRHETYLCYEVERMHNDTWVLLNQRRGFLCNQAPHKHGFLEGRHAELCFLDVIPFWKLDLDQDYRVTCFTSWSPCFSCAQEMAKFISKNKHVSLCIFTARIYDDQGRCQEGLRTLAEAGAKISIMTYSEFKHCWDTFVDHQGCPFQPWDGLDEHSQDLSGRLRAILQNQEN
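HeLa cells stably expressing Vif and C-terminally eYFP-tagged A3G, seeded overnight at 37 deg C, then exposed to compound by pintool overnight at 37 deg C. Rise in yellow fluorescence (Ex 488/Em 500-530, Acumen) marks blocked Vif-driven A3G degradation.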
MCF10A rerep = A quantitative high throughput screen for small molecules that induce DNA re-replication in MCF 10a normal breast cells; MCF 10A DNA re-replication, Hoechst nuclear intensity, 48 h; Potency, µM (titrated, usually from 46.1 µM), without a hit: at the highest dose activity, positive = re-replication, usual class: activators; actives 2.9% (n = 350,000); note: potency is the fitted concentration of half-maximal effect; % of control where 0% means no effect; nearly all actives have a fitted effect of over 50% in size
SW480 rerep = A quantitative high throughput screen for small molecules that induce DNA re-replication in SW480 colon adenocarcinoma cells. SW480 DNA re-replication, Hoechst DNA content imaging, 48 h. Potency, µM (titrated, usually from 46.1 µM), for the others: at the highest dose re-replication activation, hits mostly activators. actives 1.8% (n = 340,000). AID 624297, 2012; note: potency is the fitted concentration of half-maximal effect; % of control where 0% means no effect; nearly all actives have a fitted effect of over 55% in size
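Per well, 250 cells were exposed to pinned compound for 48 hr. Nuclear DNA was visualised with Hoechst (40 min, 37 C) and total object intensity recorded by fluorescence scanning.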
IL1B secr inh = qHTS for Inhibitors of Inflammasome Signaling: IL-1-beta AlphaLISA Primary Screen. actives 4.7% (n = 360,000). THP-1 LPS/ATP IL-1B secretion, AlphaLISA, 16 h; stronger effect = lower value. activity change, % at 57.5 µM; in the data active = activity change below about -50%; inconclusive = mostly about -30% to -49%; note: % is set by controls: 0 for no effect and ±100 for the full control effect
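Secreted IL-1B measured by AlphaLISA bead assay after 16 h compound exposure of THP-1 cells; compounds (final up to 57.5 uM) added 1 h before LPS (250 ng/mL) and ATP (1.25 mM) stimulation; lower signal means less secretion.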
Giardia killer = Small Molecules that selectively kill Giardia lamblia: qHTS; Giardia lamblia trophozoite viability; activity change, % at 7.66 µM, hits read low; actives 0.15% (n = 340,000); in the data active = activity change below about -80%; inconclusive = between about -30% and that limit;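 note: parasites exposed to compound for two days anaerobically before the ATP read; % is set by controls: 0 for no effect and ±100 for the full control effect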
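Giardia lamblia trophozoites (100 cells/well) were incubated with compounds for 48 h at 37 deg C under anaerobic conditions. Viability was read as ATP content by one-step luminescence after 15-30 min at room temperature.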
* marks the source's active call; other numbers are inactive results; ? = inconclusive; . = no result given; [ ] = another dose, or the depositor's remark. Sampled rows, rich in hits. Any-hit rate of the full collection: about 6.9%. Unless noted, calls come from the whole dose curve; as a rule, active = well fitted curve in the direction sought with a large enough effect; inconclusive = small, poorly fitted or top-dose-only effect, or another doubt; inactive = no such curve, though single readings can be large; an effect the other way counts as inactive or inconclusive.

SMILES	Vif-A3F inh	Vif-A3G inh	MCF10A rerep	SW480 rerep	IL1B secr inh	Giardia killer
O=c1ccn(Cc2ccccc2)c(=O)n1Cc1ccccc1	-4%	1%	21µM*	-9%	-29	-5
CC(C)OC(=O)CCCCCN1C(=O)CSC1=S	-6%	-1%	?	0%	-56*	-14
CC(=O)c1ccc2c(c1)C1C=CCC1C(c1cc3c(cc1Br)OCO3)N2 (centres undefined)	-12%	?	4.1µM*	12µM*	97	-7
COc1cc(C(=O)NCCNc2nc3c(C)cccc3cc2C#N)cc(OC)c1OC	-1%	3%	.	.	6	.
COc1ccc(CCNC(=O)c2ccc3c(c2)N(Cc2ccc(Cl)cc2)C(=O)c2ccccc2S3)cc1OC	6%	0%	.	.	.	.
Oc1c(C(Nc2ccccn2)c2ccccc2)ccc2cccnc12 (centres undefined)	.	-16%	.	.	.	.
CCCCNCc1ccc(OCc2ccc(Cl)nc2)c(OC)c1	5%	3%	?	-1%	-12	-4
CC(=O)c1cccc(NC(=O)c2oc(=O)c3ccccc3c2-c2ccccc2)c1	-7%	-3%	.	.	.	.
COc1ccc(-c2cnnc(N/N=C/c3ccc(O)cc3)n2)cc1	-5%	-23%	3%	10%	?	-25
CC(C(=O)OCC(=O)c1ccc([N+](=O)[O-])cc1)N1C(=O)C2C3C=CC(C3)C2C1=O (centres undefined)	-24%	0%	3%	-1%	-56*	-6
CCOC(=O)c1c(-c2ccccc2)csc1NC(=O)CCN1CCOCC1	8%	-6%	?	.	9	-8
CCCCc1ccc(NC(=S)NCc2cccc(OC)c2)cc1	0%	1%	?	?	-79*	-1
Cc1ccc(-c2nnn3c2nc(NC(C)C)c2ccccc23)cc1	6%	-1%	16µM*	?	94	-17
CN1CCN(c2ncnc3c2c(-c2ccccc2)cn3-c2ccc(F)cc2)CC1	0%	0%	?	?	-207*	4
COCCOC(=O)c1[nH]c2c(c1C)C(=O)CC(c1cccs1)C2 (centres undefined)	-27%	?	?	2.6µM*	90	-10
OC(COCc1ccc2c(c1)OCO2)CN1CCC(Cc2ccccc2)CC1 (centres undefined)	4%	-2%	?	-2%	-71*	26
CCNC(=O)NS(=O)(=O)c1cnccc1Nc1cccc(Cl)c1	4%	-1%	-6%	29µM*	16	-13
OC1(c2cccs2)CN(c2ccccc2)C2=[N+]1CCCC2 (centres undefined)	-4%	-1%	-1%	1%	-87*	-18
O=C(CSc1nc2c([nH]c3ccccc32)c(=O)n1-c1ccc(F)cc1)NCC1CCCO1 (centres undefined)	0%	-4%	.	.	.	.
CN1CCN(c2ccccc2NC(=O)c2ccc(N3CCOCC3)c([N+](=O)[O-])c2)CC1	-1%	1%	2%	-6%	-56*	-3
Cc1ccc(C(C)C)c(OCC(=O)NCC2(N3CCOCC3)CCCCC2)c1	-5%	-8%	.	.	.	.
NC(=NCc1ccccc1)NC(=O)c1nc(Cl)c(N)nc1N	-6%	-1%	?	-5%	-61*	-9
COC1=CC(=O)c2c(ccc3ncnc(N)c23)C1=O	1%	?	16%	?	-112*	44
CN(C1=C(NC(=O)c2ccc(Cl)cc2)C(=O)c2ccccc2C1=O)c1ccccc1	-3%	-5%	?	?	-74*	-6
CC(C)CN(C(=O)CCCSc1nc2ccccc2[nH]1)c1c(N)n(Cc2ccccc2)c(=O)[nH]c1=O	?	-1%	8%	-4%	-102*	-2
SMILES	Vif-A3F inh	Vif-A3G inh	MCF10A rerep	SW480 rerep	IL1B secr inh	Giardia killer
O=C1/C(=C/c2ccccc2)CCC1C1CCCC1 (centres undefined)	-2%	-1%	20%	12%	-11	3
CC(=O)NC(Cc1ccc(F)cc1)C(=O)NC1CCN(c2ncccc2[N+](=O)[O-])CC1 (centres undefined)	-2%	0%	0.82µM*	-33%	11	?
Cc1c(CNC2CCCCCC2)c(C(=O)O)c(C)n1Cc1cccc(Cl)c1	0%	1%	.	.	.	.
CCS(=O)(=O)c1nc2ccccc2n1CC(=O)Nc1ccccc1C(=O)OC	-4%	2%	.	.	.	.
O=C(O)C1CCCC1	.	4%	.	.	.	.
CCOC(=O)Cc1nnc(NC(=O)CSc2nnc3c4ccccc4n(C)c3n2)s1	-5%	-1%	?	0.73µM*	21	-12
CC(C)n1c(N2CCN(S(=O)(=O)c3cccc([N+](=O)[O-])c3)CC2)nc2ccccc21	1%	-6%	-4%	4%	-72*	-17
COc1ccc(C(=O)C(=NNc2ccccc2)c2ccc(OC)cc2)cc1	6%	0%	1%	3%	-55*	6
COc1ccc2c(c1)sc(N)[n+]2Cc1cc(C)cc2cccnc12	4%	?	4.6µM*	8.2µM*	-52*	16
O=C(O)COc1ccc2c(c1)O/C(=C\c1ccco1)C2=O	-9%	7%	-1%	-6%	0	11
O=C(c1ccco1)N1CCN(C(=O)c2cn(-c3ccccc3)nc2-c2ccccc2)CC1	3%	2%	-3%	4%	0	-1
Cc1ccc(NC(=O)CN2C(=O)CC(c3ccco3)Sc3ccccc32)cc1Cl (centres undefined)	-5%	-2%	.	.	.	.
O=C(NC1CCCCCC1)c1ccc(CS(=O)Cc2ccccc2Cl)o1 (centres undefined)	3%	2%	6%	?	-54*	-4
CC(=O)Nc1cccc(NC(=O)c2cc3c(=O)n4cccc(C)c4nc3n2C)c1	11%	4%	.	.	.	.
CCC1(C)CC2(CCCN(CCC(=O)c3ccccc3)C2)CCO1 (centres undefined)	-3%	-1%	21µM*	11%	1	0
CCc1ccc(C(=O)NC(Cc2c[nH]c3ccccc23)C(=O)OCC(=O)c2ccc(Br)cc2)cc1 (centres undefined)	3%	6%	.	.	.	.
CCCCOC(=O)c1ccc(NC(=O)c2ccc3c(c2)CCN3S(C)(=O)=O)cc1	-4%	2%	.	.	.	.
Cc1ccc2nc(-c3sc4nc(C)cc(C)c4c3N)[nH]c2c1	-11%	-6%	10µM*	12µM*	20	-20
CCn1cc(C(=O)NCc2ccccc2Cl)c(=O)c2cc(S(=O)(=O)N3CCc4ccccc4C3)ccc21	4%	0%	.	.	.	.
COc1ccccc1NC(=O)Cc1ccc(-c2ccccc2)cc1	?	-138%	10%	1%	-80*	-3
COc1ccccc1/C=C1\CCC(C2CCCC2)C1=O (centres undefined)	-12%	1%	18µM*	-2%	23	-6
COc1ccc(/C=C2\SC(=S)N(CCCC(=O)N3CCOCC3)C2=O)cc1	1%	1%	?	?	-10	-2
CCOC(=O)c1cc([N+](=O)[O-])sc1N	-27%	-13%	-28%	-34%[1.84 µM]	23	1
CNC(=O)CC1C(=O)N(c2ccc(OC)cc2)C(=S)N1NC(=O)c1cccc(F)c1 (centres undefined)	-2%	1%	?	2.3µM*	.	3
